Exocytosis inh: lytic granule exocytosis inhibition. TALL-104 LAMP-1 surface exposure, flow cytometry; cells stimulated with thapsigargin and PMA. inhibition, % at 10 µM. 0.66% of 360,000 active. AID 651702;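 active means inhibition above about 55%, limit read from the data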
ABCB6 inh 2: human ABCB6 transporter inhibition; Q9NP58; K562-ABCB6 porphyrin accumulation, flow cytometry, 1 h; stronger effect = lower value; fluorescence ratio to DMSO, % at 10 µM; 0.19% of 360,000 active; AID 602162;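 active means fluorescence ratio to DMSO below 75%, the collection mean minus 3 SD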;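 further: signal is porphyrin accumulated inside mitochondria; 100% equals median channel fluorescence of DMSO control wells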
Target sequence (Q9NP58 whole entry, looked up): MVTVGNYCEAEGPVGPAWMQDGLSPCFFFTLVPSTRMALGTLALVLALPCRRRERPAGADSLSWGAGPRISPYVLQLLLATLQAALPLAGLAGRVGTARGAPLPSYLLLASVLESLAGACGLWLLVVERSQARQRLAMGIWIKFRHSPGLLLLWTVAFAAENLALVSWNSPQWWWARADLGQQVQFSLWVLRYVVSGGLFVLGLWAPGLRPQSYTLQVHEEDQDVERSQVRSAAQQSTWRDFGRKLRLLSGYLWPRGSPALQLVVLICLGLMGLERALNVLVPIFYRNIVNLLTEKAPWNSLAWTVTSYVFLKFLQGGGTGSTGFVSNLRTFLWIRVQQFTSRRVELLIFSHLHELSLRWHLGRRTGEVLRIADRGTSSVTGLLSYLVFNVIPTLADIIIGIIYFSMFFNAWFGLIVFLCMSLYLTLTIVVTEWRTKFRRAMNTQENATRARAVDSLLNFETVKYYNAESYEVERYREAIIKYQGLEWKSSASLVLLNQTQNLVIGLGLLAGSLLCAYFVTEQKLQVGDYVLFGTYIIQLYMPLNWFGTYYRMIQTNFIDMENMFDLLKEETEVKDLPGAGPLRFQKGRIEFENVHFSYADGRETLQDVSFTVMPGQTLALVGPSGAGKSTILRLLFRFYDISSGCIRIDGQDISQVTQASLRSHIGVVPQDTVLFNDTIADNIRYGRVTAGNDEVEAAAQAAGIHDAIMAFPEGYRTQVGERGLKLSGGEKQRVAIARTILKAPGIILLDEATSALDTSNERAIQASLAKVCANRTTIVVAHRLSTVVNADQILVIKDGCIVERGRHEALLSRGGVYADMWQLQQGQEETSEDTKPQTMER
PG9 Ab binder: small molecules binding HIV-1 gp120 antibody PG9; TR-FRET gp120-PG9 antibody binding; inhibition, % at 6.7 µM; 0.43% of 360,000 active; AID 624416; in the data active means inhibition above about 8.5%
rCAG binder: r(CAG) repeat RNA binding; TO-PRO-1 dye displacement fluorescence; inhibition, % at 3 µM; 1.3% of 370,000 active; AID 651821;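 active means inhibition above the plate cutoff, the mean of all test compounds on that plate plus 3 SD, cut at about 35% in these data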;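 further: 0% = DMSO alone and 100% = 100 µM mitoxantrone as full dye displacement; higher means more dye released from RNA so lower well fluorescence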
rCAG binder conf: r(CAG) RNA repeat binding, confirmation | shares compounds with rCAG binder | TO-PRO-1 dye displacement fluorescence | inhibition, % at 3 µM | 70% of 4,300 active;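 active means inhibition above a per-plate cutoff, the mean inhibition of sample wells plus 3 SD, cut at about 35% in these data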;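 further: loss of TO-PRO-1 fluorescence as compound displaces dye from 1x1 AA loop RNA; 0% = DMSO only wells and 100% = 100 µM mitoxantrone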
dCAG dye counter: disrupts DNA CAG TO-PRO-1 complex, flagging rCAG hits | 94% of 4,300 active | shares compounds with rCAG binder | inhibition, % at 3 µM | d(CAG) DNA oligo TO-PRO-1 dye displacement, fluorescence | AID 652068;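 active means inhibition above its plate's cutoff, the mean test-well inhibition plus 3 SD, cut at about 4.8% in these data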;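 further: 0% = DNA dye mix with DMSO and 100% = 100 µM mitoxantrone; hits displace the dye from DNA and so lower well fluorescence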
An asterisk follows results filed as active; . = not tested or not shown. A selection: hits, their analogues and other compounds. The true share with any hit is near 2.5%.

SMILES	Exocytosis inh	ABCB6 inh 2	PG9 Ab binder	rCAG binder	rCAG binder conf	dCAG dye counter
O=C(CSc1nc2ccccc2n1Cc1ccc(Cl)cc1)N/N=C/c1ccccc1C(=O)O	3.0	102.0	-0.4	53.3*	56.4*	17.7*
Cc1cc(NS(=O)(=O)c2ccc(NC(=O)CCCOc3cccc(C)c3C)cc2)no1	-0.9	101.0	-3.0	63.1*	62.2*	16.9*
O=C(Nc1ccc(Cl)c(Cl)c1)Nc1nccs1	11.6	90.0	-0.4	62.0*	17.2	21.8*
CC(=O)Nc1cccc(NC(=O)C(=O)c2cn(CC(=O)N3CCCC3)c3ccccc23)c1	-2.6	98.0	1.4	8.4	.	.
CCCCOCCCNC(=O)C[C@@H]1C[C@]2(C(=O)OCC)CCC3=C2N(CCC3)C1=O	.	.	.	-2.5	.	.
COc1cc(C=Nn2c(-c3ccc(F)cc3)n[nH]c2=S)ccc1OCc1ccccc1	.	.	.	49.9*	52.5*	16.9*
CCCCCc1cc(=O)oc2c(C(CCN3CCCC(C)C3)c3cc(OC)c(OC)c(OC)c3)c(OC)cc(OC)c12 (stereo unspecified)	16.7	98.0	.	.	.	.
O=C(NCc1ccccc1)c1cc(C2COCCN2C(=O)C2CC2)on1 (stereo unspecified)	-2.7	105.0	0.1	-0.2	.	.
Cc1ccc(S(=O)(=O)Nc2nc(C)c(C(=O)NNS(=O)(=O)c3cc(C)ccc3C)s2)cc1	-3.4	98.0	-1.4	54.3*	59.2*	21.8*
COc1ccc(C(=O)c2cccc(C(=O)c3ccc(OC)c(C)c3)c2)cc1C	3.3	97.0	-1.0	0.6	.	.
O=C(c1ccc(NC(=O)C(c2ccccc2)c2ccccc2)cc1)c1ccc(C(=O)O)c(C(=O)O)c1	6.9	95.0	-0.4	41.8*	18.0	3.4
COc1ccc2oc(C(=O)Nc3ccccn3)c(C)c2c1	-0.3	99.0	-0.8	5.4	.	.
O=C(Nc1ccc(S(=O)(=O)Nc2cnc3ccccc3n2)cc1)c1ccc(Cl)cc1Cl	7.5	103.0	2.1	66.2*	47.7*	15.4*
CC(C)=CCc1c(O)cc2oc3c(CC=C(C)C)c(O)c(O)c(CC=C(C)C)c3c(=O)c2c1O	4.3	90.0	0.9	72.1*	67.1*	46.6*
O=S(=O)(Nc1nc(CN2CCOCC2)nc2sc3c(c12)CCCC3)c1cc(F)ccc1F	3.1	99.0	1.4	50.5*	38.5*	9.6*
O=C(Nc1cccc(S(=O)(=O)N2CCCC2)c1)c1ccccc1OC(F)F	1.8	99.0	-1.7	1.4	.	.
S=c1[nH]nc(-c2cc(-c3ccccc3)n[nH]2)n1/N=C/c1ccccc1	2.7	97.0	0.7	27.6	.	.
CCOc1ccc(C(=O)N/N=C(/C)C2C(=O)c3ccccc3C2=O)cc1	-3.0	100.0	-4.2	6.5	.	.
Cn1c(SCC(=O)Nc2ccc(Cl)cc2)nnc1C1CC1	4.2	94.0	2.7	-0.4	.	.
CCN(CC)S(=O)(=O)c1cccc(-c2n[nH]c(=S)n2/N=C/c2ccc(OC)cc2)c1	-3.1	103.0	0.6	50.5*	45.9*	12.5*
CCOc1cc(/C=C2\SC(=N)N(c3nonc3N)C2=O)ccc1OCC(N)=O	-3.6	119.0	-2.7	4.8	.	.
COc1cc(NS(=O)(=O)c2ccc(NC(=O)c3ccc(Cl)cc3Cl)cc2)ncn1	1.1	98.0	-1.3	19.0	.	.
COC(=O)C(Cc1c[nH]c2ccccc12)NC(=O)c1cccs1 (stereo unspecified)	-1.3	99.0	0.7	-0.6	.	.
COCCCn1c(=O)/c(=C\c2cccc(OC)c2OC)s/c1=C(/C#N)C(=O)Nc1ccc(C(=O)O)cc1	11.5	119.0	-3.6	52.4*	73.0*	34.1*
Cc1ccc(-c2nc3ccc(C)cn3c2Cc2cccc(Cl)c2)cc1	-2.8	126.0	-1.6	6.1	.	.
SMILES	Exocytosis inh	ABCB6 inh 2	PG9 Ab binder	rCAG binder	rCAG binder conf	dCAG dye counter
CCOc1cc([N+](=O)[O-])cc(/C=C2/NC(=O)N(Cc3ccccc3F)C2=O)c1O	-1.1	97.0	-10.6	45.6*	46.6*	13.8*
COc1ccc(-n2c(O)c(/C=N/NS(=O)(=O)c3cc(C)ccc3C)c3ccccc3c2=O)cc1OC	-5.0	304.0	-0.8	49.0*	72.9*	33.5*
O=C(O)CSc1nc(-c2ccc(Cl)cc2)nc2c1oc1ccccc12	-1.4	97.0	0.3	41.5*	82.0*	62.1*
O=C(O)c1ccc(Cl)cc1NC(=O)C1CCN(S(=O)(=O)c2cccs2)CC1	-0.6	94.0	-0.7	38.9*	41.0*	10.1*
O=C(O)CSc1nc(-c2ccccc2)nc2c1oc1ccccc12	-2.9	99.0	0.4	58.8*	48.5*	13.6*
COc1cc(C(=O)Nc2ccc(NC(=O)c3ccccc3)nc2)cc(OC)c1OC	11.2	100.0	-0.3	-0.4	.	.
Cc1cc(NS(=O)(=O)c2ccc(NC(=O)Cc3ccc(Cl)c(Cl)c3)cc2)no1	0.9	94.0	0.9	49.5*	35.2*	8.8*
CCOc1ccc(NS(=O)(=O)c2ccc(NS(=O)(=O)c3ccccc3)cc2)cc1	-5.4	100.0	-1.0	36.4*	18.7	2.5
O=[N+]([O-])c1cccc(CSc2nnc(Cc3ccccc3)n2-c2ccc(F)cc2)c1	-3.4	97.0	-1.1	-8.3	.	.
COc1cc(/C=N/Nc2ccccc2[N+](=O)[O-])cc(OC)c1O	-0.3	85.0	-4.4	18.9	.	.
Cc1ccc([C@H]2C(C(=O)O)=C[C@@H](C(C)(C)C)N2S(=O)(=O)c2ccc(C)cc2)cc1	-1.5	104.0	-0.8	41.6*	34.1	11.9*
CCCCn1c(N)c(N(CC)C(=O)c2c(C)noc2C)c(=O)[nH]c1=O	-0.5	103.0	1.1	5.2	.	.
Cc1ccc(CSc2nnc(SCC(=O)N/N=C/c3ccc(C(=O)O)cc3)s2)cc1	5.6	100.0	0.3	43.4*	41.3*	10.6*
CCOC(=O)C1(CCOc2ccccc2)CCN(CC(O)CO)CC1 (stereo unspecified)	1.6	91.0	1.9	-4.5	.	.
CN(C)C=Nc1nc2c(Br)ccc(Br)c2cc1C(=O)NCC(C)(C)C	.	.	.	2.0	.	.
Cc1[nH]c2ccccc2c1/C=N/NC(=O)c1cccc(S(=O)(=O)Nc2cccc(C(F)(F)F)c2)c1	-0.8	102.0	-0.4	65.4*	67.7*	27.5*
CN1CCN(c2nc(-c3ccc(Cl)cc3)nc3ccccc23)CC1	44.1	100.0	-2.2	6.2	.	.
COc1ccc(C2CC(=O)N3CN(c4ccc(C)c(Cl)c4)CSC3=C2C#N)cc1 (stereo unspecified)	-3.1	95.0	2.5	38.5*	13.9	8.3*
O=C(Nc1ccc(C(=O)O)cc1)/C(=C/c1ccc2c(c1)OCO2)NC(=O)c1cccc(Br)c1	6.0	90.0	0.8	50.2*	40.9*	10.1*
CCCc1cc(C(=O)Nc2cccc(-c3nn[nH]n3)c2)sc1C	-1.8	101.0	-0.1	39.8*	35.4*	8.5*

Bioassay records (PubChem)
